Over roughly 68,000 sequences, “fluorescence intensity (a.u.)” has its median near 9,100; the highest 2% begin near 16,000. Many of the other results were omitted from the sample, so the highest values are more common in it than they were.
What follows are sequences tested against OsWRKY34 (Oryza sativa, UniProt Q0JBA9 1-250) (assay: protein-binding microarray (RPBM); PBS, 2% BSA, 51.3 ng/ul salmon testes DNA, 50 uM zinc acetate, 200 nM TF, 25 C, 1 h; high values mean tight binding). Details: protein: recombinant; tags: N-terminal polyhistidine and DsRed monomer fusion (pET32a); label: CyDye5-dUTP incorporated in the synthesized complementary strand; 3' TTTTT single-stranded linker to array surface; dsDNA, one strand shown.
Sequence of OsWRKY34 (Q0JBA9 entry or part of it): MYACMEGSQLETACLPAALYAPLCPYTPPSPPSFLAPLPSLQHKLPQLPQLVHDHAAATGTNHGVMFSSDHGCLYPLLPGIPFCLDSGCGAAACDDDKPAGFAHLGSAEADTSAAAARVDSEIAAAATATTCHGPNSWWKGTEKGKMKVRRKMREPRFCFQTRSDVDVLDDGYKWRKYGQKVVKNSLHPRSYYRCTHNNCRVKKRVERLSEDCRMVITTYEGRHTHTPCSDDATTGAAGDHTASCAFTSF
How it was run: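 The binding signal is fluorescence intensity per feature, in arbitrary units, read on an Axon 4000B scanner. Polyhistidine- and DsRed-tagged transcription factors (N-terminal fusions) from E. coli BL21-CodonPlus were purified on Ni–NTA and applied at 200 nM for 1 h at 25 °C to a double-stranded, BSA-blocked custom Agilent array in buffer with 50 µM zinc acetate.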

| Sequence | binding signal |
| --- | --- |
| ATATACAGATTTCGATCGGCGACGTTAGTGATCAGCTGGGCGGAGTCACCTAGTGCAG | 35200 fluorescence intensity (a.u.) |
| TAAGGGATGGGATGGTTGGCTTGGATCGAGTATATTTCTTCGGAGTCACCTAGTGCAG | 18900 fluorescence intensity (a.u.) |
| TGTCACATTTTTCGTCGTCTCCATCTTCATCTTCTTGTCGCGGAGTCACCTAGTGCAG | 11200 fluorescence intensity (a.u.) |
| GTCTCACTCTCCCAATCCGCCTCGGCCCGAGCGCGCGCGCCGGAGTCACCTAGTGCAG | 9530 fluorescence intensity (a.u.) |
| GACTTTTCGGTTCTTAAGCTGACTTATAATTAGTCTAAACCGGAGTCACCTAGTGCAG | 8630 fluorescence intensity (a.u.) |
| GCGTGTGTTCTTGTGCTGGATTGTGGAGTTCTTGATCCCTCGGAGTCACCTAGTGCAG | 10000 fluorescence intensity (a.u.) |
| AACGTTTGATTTTTCATTTCTCTTATTACTGACTTATTTACGGAGTCACCTAGTGCAG | 9850 fluorescence intensity (a.u.) |
| TGGTTTGCGGTGGTGCGCGCGCGGCTTCTTCTCGGGGTGGCGGAGTCACCTAGTGCAG | 9070 fluorescence intensity (a.u.) |
| CCCGCTCGCTCTCGTGCTGTCCGCCGACCTCAGCTCGCTCCGGAGTCACCTAGTGCAG | 10000 fluorescence intensity (a.u.) |
| AACCTCAATTTTGTTTGTTTTGCCTTTTGGTTCAAATACTCGGAGTCACCTAGTGCAG | 8180 fluorescence intensity (a.u.) |
| CTTGGGTTGGGCGGGAACTTGGGGAGGAATTATGGACTATCGGAGTCACCTAGTGCAG | 16800 fluorescence intensity (a.u.) |
| GGTTTGGCTTGGCTTGGCGGCTGGTTCTGCTGAGGCTGACCGGAGTCACCTAGTGCAG | 11900 fluorescence intensity (a.u.) |
| CGCACCACCACCACCATTTCCACGCCCCTCTCTCCATTCCCGGAGTCACCTAGTGCAG | 8680 fluorescence intensity (a.u.) |
| TGGTACTGCGTGCGGTGGGGTAGGAGTAGGAGGTTTCTTTCGGAGTCACCTAGTGCAG | 16600 fluorescence intensity (a.u.) |
| GTGGGTGGGTTTGGAGTTTGGACTGTTTAGGGCCTTTTGACGGAGTCACCTAGTGCAG | 23300 fluorescence intensity (a.u.) |
| CTATTCTTGTGTTTTTTTCTATGTTTAATCCTATGTTTTACGGAGTCACCTAGTGCAG | 16600 fluorescence intensity (a.u.) |
| TATCCGGTTTTCTGGTTGAGGGGTATGAATTAGATTCGACCGGAGTCACCTAGTGCAG | 10200 fluorescence intensity (a.u.) |
| CGGTGGGGAGGCCGGGAGGGAGGAGGAGAGAAGAGGAGTGCGGAGTCACCTAGTGCAG | 9450 fluorescence intensity (a.u.) |
| TGCACTGGGCTCCCATCTGAATGTCCTTATGCCAACCTCCCGGAGTCACCTAGTGCAG | 8520 fluorescence intensity (a.u.) |
| TTTTTCTCGGTAATTTTGTGATTGGTCTACTCCTACAAAACGGAGTCACCTAGTGCAG | 8290 fluorescence intensity (a.u.) |
| CTAAATGTTTAACGCCGTTGACTTTTTAAAACATATTTGACGGAGTCACCTAGTGCAG | 13400 fluorescence intensity (a.u.) |
| TGATTTTTTGACAAACATTTGACCTTTCGTCTTATTTAAACGGAGTCACCTAGTGCAG | 8620 fluorescence intensity (a.u.) |
| TTTTTGGCTGGTCAAATTTGGCTAGTGTGGGGAGGGTTTTCGGAGTCACCTAGTGCAG | 23600 fluorescence intensity (a.u.) |
| AATCTTCTAACCACCGTACGTTCTCCTCGCACTATAAATACGGAGTCACCTAGTGCAG | 11500 fluorescence intensity (a.u.) |

| Sequence | binding signal |
| --- | --- |
| GTTATAGCGCATCTATCAATCGTACTAAATTTCATTGTCCCGGAGTCACCTAGTGCAG | 8450 fluorescence intensity (a.u.) |
| CGCACACCACCGCCTACGTAGTAGCTCTGATCGGCGCTGTCGGAGTCACCTAGTGCAG | 8250 fluorescence intensity (a.u.) |
| GCAGTTTCAGTGTGTGTTTGGTTGCAAGTTGTTGCATCTGCGGAGTCACCTAGTGCAG | 8410 fluorescence intensity (a.u.) |
| CCACACCACCGTCCCCTCGCTGCCTGCCTCCACCTCACCTCGGAGTCACCTAGTGCAG | 8950 fluorescence intensity (a.u.) |
| AACCCACCTGCACGCACCGTCCTTACCTCTGTTCGATTGACGGAGTCACCTAGTGCAG | 16800 fluorescence intensity (a.u.) |
| CACCATTGACTTTTTAGCACATGTTTGACCGTTCGTCTTACGGAGTCACCTAGTGCAG | 14800 fluorescence intensity (a.u.) |
| GTCATACCACCTTACTTTTTACGTTTGAATCACCATTCTACGGAGTCACCTAGTGCAG | 10900 fluorescence intensity (a.u.) |
| TCCTCTTCTTCTTCTTCTTCTTCTCGTGGGTGCAAGAAGCCGGAGTCACCTAGTGCAG | 8380 fluorescence intensity (a.u.) |
| GGTTGTCGTCGTCGTCGTGGCCTACGCCTTCGCTGCTGCTCGGAGTCACCTAGTGCAG | 10600 fluorescence intensity (a.u.) |
| TGGTGACGATGGTGATGTTCTTGTTGTTGGTTTTTCCTTTCGGAGTCACCTAGTGCAG | 9530 fluorescence intensity (a.u.) |
| CGTCGCCGCCGCCGGCGTCTTCTCCACCTCCTCCGCGCCGCGGAGTCACCTAGTGCAG | 8030 fluorescence intensity (a.u.) |
| GACAACGGTCAAATATGTGCTAAAAAGTCAACGGTATCAACGGAGTCACCTAGTGCAG | 11600 fluorescence intensity (a.u.) |
| ACTCTCCCGTTATTGCCGCCACCGGACCGCTAGCTCCGCACGGAGTCACCTAGTGCAG | 9570 fluorescence intensity (a.u.) |
| GTTTCTTGGTCGTGGGGTCGAGGAGGTGGTGGGTGGTGGTCGGAGTCACCTAGTGCAG | 14800 fluorescence intensity (a.u.) |
| CTCTCTCATCTGATTCTTGCGTTTTTCCTGTGGTCCAATCCGGAGTCACCTAGTGCAG | 12000 fluorescence intensity (a.u.) |
| ACATTCTCTTATACCCATCACAATCATTTGCTCAATAGGGCGGAGTCACCTAGTGCAG | 8620 fluorescence intensity (a.u.) |
| GGCACCGGCGGAGGGGCGCGGGAGGGGAGGCGGCGGCGAGCGGAGTCACCTAGTGCAG | 15600 fluorescence intensity (a.u.) |
| GTAAATCCGCTCCAATTGACTCTACCAACCCACCCGTGCTCGGAGTCACCTAGTGCAG | 9420 fluorescence intensity (a.u.) |
| GCATAACTAATGGTCTGTTTACTTTGATGGCATTTTCAATCGGAGTCACCTAGTGCAG | 9570 fluorescence intensity (a.u.) |
| AGGTGGTGTTTGGTTGGAGGGGCTAAAGTGGGGCTAAACTCGGAGTCACCTAGTGCAG | 20000 fluorescence intensity (a.u.) |
| GGACCACCCTGCCGCGGACATCACCCATCTCGTCATCTCCCGGAGTCACCTAGTGCAG | 9570 fluorescence intensity (a.u.) |
| TTAATTTTTTTCTCATTTGTGCGTCCTATGGTCAAGCGTCCGGAGTCACCTAGTGCAG | 8490 fluorescence intensity (a.u.) |
| ATTCTCAAGTTTGAATTGGGTGTATTGGGTTGGGCTAAATCGGAGTCACCTAGTGCAG | 16700 fluorescence intensity (a.u.) |

Reference: PMC7819943, “Rice protein-binding microarrays: a tool to detect cis-acting elements near promoter regions in rice”
